Experimental data taken from ChEMBL document CHEMBL2218924, “A broad activity screen in support of a chemogenomic map for kinase signalling research and drug discovery” (Biochem J, 2013).

target: Ephrin type-A receptor 4 (Homo sapiens) (UniProt P54764); conditions: at 1 µM
Sequence (P54764 whole entry): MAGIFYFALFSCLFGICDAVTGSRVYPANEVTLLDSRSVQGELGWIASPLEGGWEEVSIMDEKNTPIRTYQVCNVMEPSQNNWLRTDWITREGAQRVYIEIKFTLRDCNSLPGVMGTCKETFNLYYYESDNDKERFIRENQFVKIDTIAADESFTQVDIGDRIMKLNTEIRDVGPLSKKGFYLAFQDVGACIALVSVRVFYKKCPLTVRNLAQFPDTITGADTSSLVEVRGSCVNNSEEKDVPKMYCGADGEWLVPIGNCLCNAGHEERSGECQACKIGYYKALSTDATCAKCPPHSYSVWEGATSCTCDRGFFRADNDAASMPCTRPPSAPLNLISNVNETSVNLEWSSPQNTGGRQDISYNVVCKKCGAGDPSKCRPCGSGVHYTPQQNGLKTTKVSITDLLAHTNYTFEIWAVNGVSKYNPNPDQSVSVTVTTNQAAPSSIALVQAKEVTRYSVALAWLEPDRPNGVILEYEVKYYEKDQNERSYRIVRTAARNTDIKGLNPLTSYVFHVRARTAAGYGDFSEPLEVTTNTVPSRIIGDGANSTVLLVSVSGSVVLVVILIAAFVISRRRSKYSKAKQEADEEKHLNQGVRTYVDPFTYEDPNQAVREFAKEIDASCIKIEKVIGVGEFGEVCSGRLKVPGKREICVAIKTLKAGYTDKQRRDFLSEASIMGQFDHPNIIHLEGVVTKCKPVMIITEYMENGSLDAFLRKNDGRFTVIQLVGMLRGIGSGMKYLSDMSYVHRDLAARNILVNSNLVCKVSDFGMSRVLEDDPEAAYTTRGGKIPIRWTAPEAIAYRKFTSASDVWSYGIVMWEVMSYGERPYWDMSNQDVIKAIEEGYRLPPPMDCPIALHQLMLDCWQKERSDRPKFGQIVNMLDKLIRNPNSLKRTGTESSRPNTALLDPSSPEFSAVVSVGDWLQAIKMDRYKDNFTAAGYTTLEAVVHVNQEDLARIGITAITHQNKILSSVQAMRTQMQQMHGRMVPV

Compound | residual activity [%]
CC(C)(C)n1nc(Cc2cccc3ccccc23)c2c(N)ncnc21 | 47
COc1cc2ncnc(Nc3cccc(Cl)c3)c2cc1OC | 103
O=C1Nc2ccc(Cl)cc2/C1=C/c1cc(Cl)c(O)c(Cl)c1 | 99
COc1cc2nccc(Oc3ccc(NC(=O)Nc4cc(C)on4)c(Cl)c3)c2cc1OC | 26
Nc1ncnc2c1c(-c1ccc(Oc3ccccc3)cc1)cn2C1CCCC1 | 112
CSc1nc(-c2ccc(F)cc2)c(-c2ccnc(NC(C)c3ccccc3)c2)[nH]1 (stereo unspecified) | 102
O=C(CCCc1ccc(-c2ccccc2F)cc1)Nc1ccc(O)cc1 | 108
O=C1NC(=O)c2c1c1c3ccccc3[nH]c1n1cncc21 | 98
CC(C)c1nn(-c2c(Cl)cccc2Cl)c2nc(Cc3ccc(OCCO)cc3)[nH]c(=O)c12 | 121
COc1ccc2c(c1)c(C1=C(c3c[nH]c4ccccc34)C(=O)NC1=O)cn2CCCN(C)C | 115
CCCC(=O)Oc1ccc2[nH]c(C(=O)c3cc4ccccc4[nH]3)cc2c1 | 105
CCCCc1c(-c2ccc(OC)cc2)[nH]c2nccnc12 | 108
NC(=O)Nc1sc(-c2ccc(F)cc2)cc1C(N)=O | 93
Nc1ncnc2[nH]nc(Nc3ccc(F)cc3)c12 | 111

target: Ephrin type-A receptor 4 (Homo sapiens) (UniProt P54764); conditions: at 10 µM

Compound | residual activity [%]
CC(C)(C)n1nc(Cc2cccc3ccccc23)c2c(N)ncnc21 | 5
COc1cc2ncnc(Nc3cccc(Cl)c3)c2cc1OC | 57
O=C1Nc2ccc(Cl)cc2/C1=C/c1cc(Cl)c(O)c(Cl)c1 | 90
COc1cc2nccc(Oc3ccc(NC(=O)Nc4cc(C)on4)c(Cl)c3)c2cc1OC | 3
Nc1ncnc2c1c(-c1ccc(Oc3ccccc3)cc1)cn2C1CCCC1 | 79
CSc1nc(-c2ccc(F)cc2)c(-c2ccnc(NC(C)c3ccccc3)c2)[nH]1 (stereo unspecified) | 91
O=C(CCCc1ccc(-c2ccccc2F)cc1)Nc1ccc(O)cc1 | 96
Nc1ncnc2c1cnn2-c1ccccc1 | 97
O=C1NC(=O)c2c1c1c3ccccc3[nH]c1n1cncc21 | 94
CC(C)[C@H](CO)Nc1nc(Nc2cc(N)cc(Cl)c2)c2ncn(C(C)C)c2n1 | 63
CN(C)S(=O)(=O)c1ccc2c(c1)/C(=C/c1cc3c([nH]1)CCCC3)C(=O)N2 | 92
COc1ccc2c(c1)c(C1=C(c3c[nH]c4ccccc34)C(=O)NC1=O)cn2CCCN(C)C | 73
CCCC(=O)Oc1ccc2[nH]c(C(=O)c3cc4ccccc4[nH]3)cc2c1 | 91
O=c1cc(N2CCOCC2)oc2c1ccc1ccccc12 | 103
CCCCc1c(-c2ccc(OC)cc2)[nH]c2nccnc12 | 105
NC(=O)Nc1sc(-c2ccc(F)cc2)cc1C(N)=O | 43
Nc1ncnc2[nH]nc(Nc3ccc(F)cc3)c12 | 77
